ALOX12 inh: blocks human arachidonate 12S-lipoxygenase; P18054; purified 12hLO, xylenol orange hydroperoxide absorbance; Potency, µM (doses to about 108 µM), for inactives: top-dose activity change, negative = inhibition, hits mostly inhibitors; 580,000 compounds, 1.1% hits; AID 1671190; note: % is set by controls: 0 for no effect and ±100 for the full control effect
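Purified human 12hLO at 150 nM in 25 mM Hepes, 0.01% Triton X-100, pH 7.0, preincubated 15 min at room temperature with compound. Reaction started with 40 uM arachidonic acid, 30 min at room temperature. Hydroperoxide measured by Fe-xylenol orange, 573/405 nm absorbance ratio.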
BAZ2B block: inhibitors of human BAZ2B bromodomain; Q9UIF8; AlphaScreen BAZ2B-H3K14Ac peptide displacement; Potency, µM (top dose mostly 114 µM), for inactives: at the top dose activity change, negative = inhibition, usual class: inhibitors; 360,000 compounds, 4.4% hits; AID 504333; note: % is set by controls: 0 for no effect and ±100 for the full control effect; nearly all actives have a fitted effect of over 60% in size
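BAZ2B (50 nM) with biotin-H3(5-23)K14Ac peptide (50 nM) in PBS pH 7.4, 0.01% Tween-20, preformed 30 min, then compound 30 min at room temperature; top concentration 110uM. AlphaScreen streptavidin donor/nickel chelate acceptor beads (10 ug/mL final), 20 min dark, signal read.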
HP1b binding inh: HP1-beta chromodomain-methylated histone interaction inhibition. P83916. AlphaScreen HP1-beta / biotin-H3K9me3 peptide binding. Potency, µM (doses to about 114 µM), for inactives: at the top dose activity change, negative = inhibition, actives largely listed as inhibitors. 390,000 compounds, 0.56% hits. AID 540317; note: nearly all actives have a fitted effect of over 70% in size
Target sequence (P83916 whole entry, looked up): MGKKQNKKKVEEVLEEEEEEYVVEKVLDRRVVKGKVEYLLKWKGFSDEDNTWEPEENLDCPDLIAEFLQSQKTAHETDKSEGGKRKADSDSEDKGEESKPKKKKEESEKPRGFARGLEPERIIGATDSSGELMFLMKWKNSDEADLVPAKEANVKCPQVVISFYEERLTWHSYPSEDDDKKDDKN
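Compound inhibition of the preformed complex between 50 nM HP1-beta and 50 nM biotinylated H3K9me3 peptide was read by AlphaScreen. Buffer was PBS pH 7.4 with 0.01% Tween-20. Incubations ran 30 min at room temperature, with 10 ug/mL donor/acceptor beads.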
G9a block: G9a (human) methyltransferase inhibition. Q96KQ7. G9a H3K9 monomethylation, AlphaScreen, 2 h. Potency, µM (highest dose often 102 µM), for inactives: at the top dose activity, negative = inhibition, hits mostly inhibitors. 350,000 compounds, 8.8% hits. AID 504332; note: % is set by controls: 0 for no effect and ±100 for the full control effect; nearly all actives have a fitted effect of over 75% in size
Target sequence (Q96KQ7 913-1193 limits assumed): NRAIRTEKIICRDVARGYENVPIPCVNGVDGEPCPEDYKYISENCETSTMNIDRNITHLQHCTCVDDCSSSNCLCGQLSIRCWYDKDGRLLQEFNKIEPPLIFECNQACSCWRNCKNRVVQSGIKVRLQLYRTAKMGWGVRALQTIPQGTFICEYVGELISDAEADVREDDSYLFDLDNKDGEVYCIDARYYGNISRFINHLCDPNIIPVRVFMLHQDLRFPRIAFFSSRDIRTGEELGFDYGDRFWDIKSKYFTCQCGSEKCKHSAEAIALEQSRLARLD
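G9a (20 nM) preincubated 15 min RT with compounds, then 500 nM biotinylated H3K9 peptide and 20 uM SAM added; 2 h RT reaction. Monomethyl-H3K9 product detected by AlphaScreen with anti-H3K9me1 antibody, streptavidin donor and anti-rabbit IgG acceptor beads.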
PLK1 PBD inh: inhibitors of human PLK1 polo-box domain binding; Potency, µM, for the others: max response, negative = inhibition, most hits filed as inhibitors; 360,000 compounds, 2.8% hits; AID 720504; P53350; Plk1 PBD binding of FITC phosphopeptide, fluorescence polarization; note: series mostly up to about 57 µM; % is set by controls: 0 for no effect and ±100 for the full control effect; nearly all actives have a fitted effect of over 65% in size
JMJD2A Tudor: inhibitors of human JMJD2A Tudor domain; AlphaScreen JMJD2A-Tudor / H3K4me3 peptide binding; Potency, µM (series often up to 114 µM), for inactives: at the top dose activity change, negative = inhibition, most hits filed as inhibitors; 390,000 compounds, 4.4% hits; note: % is set by controls: 0 for no effect and ±100 for the full control effect; nearly all actives have a fitted effect of over 50% in size
Active calls of the source: *; ? = inconclusive; · = no result shown; ! = repeats disagree; [ ] = dose if it differs, or a comment. Hits are enriched below; roughly 9% of the tested compounds scored in any of these assays. Calls come from the whole dose curve; as a rule, active = well fitted curve in the direction sought with a large enough effect; inconclusive = small, poorly fitted or top-dose-only effect, or another doubt; inactive = no such curve, though single readings can be large; an effect the other way counts as inactive or inconclusive. Potency is the fitted concentration of half-maximal effect.

SMILES | ALOX12 inh | BAZ2B block | HP1b binding inh | G9a block | PLK1 PBD inh | JMJD2A Tudor
CCN(CC)c1ccc(C(=O)OCC(=O)Nc2cccc(S(=O)(=O)NC3=NCCCCC3)c2)cc1 | -29.7% | -2.5% | 18.3% | 4.1%[59 µM] | -0.8% | -12.9%
COc1ccccc1C(c1nnnn1Cc1ccco1)N1CCN(c2cccc(C)c2C)CC1 (configuration not stated) | ? | -5.6% | ? | -15.7%[59 µM] | -23.4% | -20.6%[57.1 µM]
Cc1ccc(N2C(=O)C(CC(=O)Nc3ccccc3)N(CCC3=CCCCC3)C2=O)cc1 (configuration not stated) | ? | ? | 16.2% | -13.4%[59 µM] | · | -24.8%
CCOc1ccc(OCCOCCN2CCc3ccccc3C2)cc1 | ? | 56.2µM* | ? | · | 5.1% | 2.82µM*
O=S(=O)(Nc1cccc(-c2nc3cccnc3s2)c1)c1ccc2c(c1)OCCO2 | 4.7% | -6.0% | 49.9% | ? | 6.5% | -19.7%
O=C(c1cc(-c2ccc(F)cc2)nc2ccccc12)N1CCC1 | -14.8% | · | 32.9% | · | 2.2% | -1.4%
O=S(=O)(CCN1CCN(C(c2ccccc2)c2ccccc2)CC1)C(F)(F)F | -8.3% | · | -9.5% | 3.55µM* | 15µM* | -15.7%
COc1ccc(CNS(=O)(=O)c2c(C)[nH]c(C)c2C(=O)N2CCCCC2)cc1 | 51.1% | -6.3% | 37.6% | -5.9% | 1.0% | -10.6%
CC(=O)Nc1cccc(NC(=O)CSc2nc(C3CC3)nc3ccccc23)c1 | -15.3% | 2.9% | 17.9% | 9.6% | 6.0% | -0.7%
O=C(c1ccccc1)c1c(O)nc(-c2ccccc2)n(-c2ccccc2)c1=O | 0.1% | -0.1% | 14.3% | ? | -0.6% | ?
O=C1C(Nc2ccccc2)=CC(c2ccc(O)cc2)N1c1ccccc1 (configuration not stated) | -28.0% | ? | 64.5% | · | -16.4% | -8.1%[11.4 µM]
Cc1cccc(-n2cc(CN(C)C(C)c3ccon3)c(-c3cccc(F)c3)n2)c1 (configuration not stated) | -1.6% | · | · | · | · | ·
CCOC(=O)c1c(NC(=O)COc2ccc(Br)cc2)sc(C(C)=O)c1C | -24.0% | -1.8% | -7.1% | 14.1µM* | · | -10.7%
Cc1ccc(C(=O)Cn2cncn2)cc1 | ? | -23.5% | 4.0% | 50.1µM* | 4.7% | -28.5%
C/C(=N\NS(=O)(=O)c1ccc([N+](=O)[O-])cc1)c1ccc2c(c1)OCO2 | ? | -32.8% | 5.0% | -49.3% | -19.3% | -24.2%
Cc1cc(=O)n2[nH]c(CCC(=O)O)nc2n1 | -7.9% | -2.6% | 0.8% | -35.8% | -9.5% | -10.7%
COc1cc(C(=O)Oc2ccc(Br)cc2C(=S)N2CCOCC2)cc(OC)c1OC | ? | -30.3% | ? | 10µM* | 16.8µM* | -36.0%
CC(=O)NC1(C)CCN(Cc2cccc(-c3ccc4ccccc4c3)c2)C1 (configuration not stated) | -19.7%[176 µM] | · | · | · | · | ·
Cc1ccc2c(CN(C)CCOc3ccc(Br)cc3)cc(=O)oc2c1 | 13.0% | · | · | · | · | ·
Cc1[nH]c2ccccc2c1C(C[N+](=O)[O-])c1ccco1 (configuration not stated) | ? | ? | -8.1% | 50.1µM* | ? | ?
O=C(/C=C/c1ccco1)NCC(=O)N/N=C/c1ccc(Cl)cc1 | ? | -18.7% | 22.6% | -29.7% | -9.0% | -20.1%
O=C(c1cnccn1)N1CC(=O)N2[C@@H](CO)[C@H](c3ccc(Br)cc3)[C@@H]2C1 | 10µM* | · | · | · | · | ·
O=[N+]([O-])c1ccc(S(=O)(=O)NN=Cc2ccc3c(c2)OCO3)cc1 | -18.5% | · | 0.0% | · | -28.6% | -26.6%
COc1ccc(S(=O)(=O)N2CCN(CC(=O)c3c(N)n(C)c(=O)n(C)c3=O)CC2)cc1OC | -0.4% | · | · | · | 0.0% | ·
c1cc(OCCCN2CCCCC2)ccc1CN1CCCCC1 | -28.4% | -15.6% | 15.2% | 5.7% | 4.1% | -9.9%
SMILES | ALOX12 inh | BAZ2B block | HP1b binding inh | G9a block | PLK1 PBD inh | JMJD2A Tudor
CC(C)(C)c1ccc(C(=S)N2CCN(c3ccccc3)CC2)cc1 | 10.6% | -34.3% | ? | 20µM* | 23.8µM* | -35.9%
Cc1ccnc(NC(=S)NC(=O)/C=C/c2ccco2)c1 | -23.0% | ? | 30.4% | ? | -10.7% | -27.3%
COc1ccc(CC(=O)NCc2n[nH]c(=S)n2-c2ccc(F)cc2)cc1 | -16.6% | -17.6% | 31.2% | -35.7%[12.7 µM] | ? | 50.1µM*
CC(=O)OCCOc1nc(NC(C)C)nc(NC(C)C)n1 | -5.8% | -2.3% | 10.2% | ? | 29.9µM* | 79.4µM*
C=CCNc1nc(C(=O)OCC(=O)c2ccccc2)cs1 | 444.0% | ? | 10.4% | · | 0.0% | -12.5%
O=C(CCc1ncc(-c2ccccc2F)o1)Nc1ccccn1 | 3.6% | · | · | · | · | ·
CNC(=O)NC(=O)C(C)OC(=O)c1ccc(Cl)c(S(=O)(=O)Nc2ccc(F)cc2)c1 (configuration not stated) | -23.3% | 3.4% | 32.0% | · | -4.4% | -16.6%
Cc1ccccc1NC(=S)NNC(=O)c1ccco1 | 66.1% | -16.1% | 39.9% | 7.4% | 1.7% | -8.3%
Cc1ccc2oc(=O)c3cc(C(=O)NCCCN4CCCC(C)C4)sc3c2c1 (configuration not stated) | 2.6% | 17.1% | 42.5% | 11.2% | -11.8% | -22.1%
Cc1ccc(N2C(=O)CS(=O)(=O)CC2=O)cc1 | -17.4% | -17.5% | 63.5% | 31.6µM* | -7.4% | -6.3%
COc1ccc(N2CCN(C(=O)c3cn(Cc4ccccc4)nc3-c3cccnc3)CC2)cc1 | -1.1% | -35.7% | 4.0% | 8.91µM* | -8.8% | -30.7%
O=C(CNC1CCCCCC1)Nc1ccccc1N1CCCCC1 | ? | ? | ? | ? | 1.5% | 1.41µM*
COc1ccccc1COC(=O)N/C=C/c1ccco1 | 50.1µM* | ? | 6.2% | 20µM* | -17.2% | -31.5%
N#CCSc1ccsc1C(=O)Nc1ccc(F)cc1 | ? | 3.6% | ? | 7.94µM* | -25.2% | -8.3%
CNc1nc2ccccc2n1N | -12.3% | 8.6% | 34.5% | -18.3%[59 µM] | -1.5% | -2.8%
Cc1ccc(Cl)cc1N1CCN(C(=O)Cc2cn(C)c3ccccc23)CC1 | ? | ? | ? | 12.6µM* | -3.1% | ?
COc1ccc(C(=O)Oc2ccc3c(=O)c(-c4ccccc4)coc3c2)cc1OC | 26.6% | · | · | · | · | ·
Cc1ccc(C(=O)Nc2nc(-c3ccc4c(c3)OCCO4)cs2)o1 | ? | · | · | · | 1.1% | ·
O=C(O)C1C2C=CC(O2)C1C(=O)Nc1ccccc1C(F)(F)F (configuration not stated) | 7.7% | -5.6% | 79.4µM* | 3.16µM* | -21.0% | 79.4µM*
COCCCNC(=O)c1cc(OC)c(OC)c(OC)c1 | 6.1% | 6.7% | 0.4% | 31.1%[2.33 µM] | 29.9µM* | -11.0%[11.4 µM]
Cc1noc(-c2cn(C3CCCN(C(=O)c4cccc(C(F)(F)F)c4)C3)nn2)n1 (configuration not stated) | 1.3% | · | · | · | · | ·
